# LmPK inhibitor = qHTS Assay for Inhibitors of Leishmania Mexicana Pyruvate Kinase (LmPK); Q27686; purified LmPK, Kinase-Glo ATP luminescence, 1 h; Potency, µM (titrated, usually from 57.5 µM), without a hit: top-dose activity change, negative = inhibition, actives largely listed as inhibitors; hit rate 0.37% among 290,000; also: potency is read from the fitted curve at half-maximal effect; % is scaled to controls: 0 for no effect and ±100 for the full control effect
#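 In 50 mM imidazole pH 7.2 with 7 mM MgCl2, LmPK (0.1 nM) turned over PEP (0.5 mM) and ADP (0.1 mM) for 1 h at room temperature. Luciferase read-out of ATP.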
# Sm TGR inh = qHTS Assay for the Inhibitors of Schistosoma Mansoni Peroxiredoxins. Potency, µM (doses to about 114 µM), without a hit: at the highest dose activity change, negative = inhibition, actives largely listed as inhibitors. hit rate 3% among 360,000. purified TGR, DTNB reduction, TNB absorbance 405 nm; also: potency is read from the fitted curve at half-maximal effect; % is scaled to controls: 0 for no effect and ±100 for the full control effect; nearly all actives have a fitted effect of over 60% in size
#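 TGR 20 nM + NADPH 100 uM (dispensed conc.), cpd preinc 15 min RT; start with NADPH (500 uM addition) then DTNB (15 mM addition). Kinetic TNB absorbance, 405 nm filter. Four-parameter Hill fit across titration.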
# Cycloheximide cs = Cycloheximide Counterscreen for Small Molecule Inhibitors of Shiga Toxin; cell reporter, cycloheximide protein synthesis inhibition counterscreen; max response, %; hit rate 12% among 300,000; in the data active = max response mostly above about 13%, no sharp cut-off; inactive = mostly below about 14%; also: read at 38.3 µM for the half of the compounds with a filed dose; 0% is about no effect
# Giardia FBPA inh = qHTS Assay for Inhibitors of Fructose-1,6-bisphosphate Aldolase from Giardia Lamblia; purified Giardia FBPA; Potency, µM (highest dose often 59.6 µM), without a hit: top-dose activity, negative = inhibition, most hits filed as inhibitors; hit rate 0.71% among 290,000; AID 2451, 2010; also: potency is read from the fitted curve at half-maximal effect; % is scaled to controls: 0 for no effect and ±100 for the full control effect; nearly all actives have a fitted effect of over 55% in size
# Target sequence (A8B2U2 whole entry, looked up): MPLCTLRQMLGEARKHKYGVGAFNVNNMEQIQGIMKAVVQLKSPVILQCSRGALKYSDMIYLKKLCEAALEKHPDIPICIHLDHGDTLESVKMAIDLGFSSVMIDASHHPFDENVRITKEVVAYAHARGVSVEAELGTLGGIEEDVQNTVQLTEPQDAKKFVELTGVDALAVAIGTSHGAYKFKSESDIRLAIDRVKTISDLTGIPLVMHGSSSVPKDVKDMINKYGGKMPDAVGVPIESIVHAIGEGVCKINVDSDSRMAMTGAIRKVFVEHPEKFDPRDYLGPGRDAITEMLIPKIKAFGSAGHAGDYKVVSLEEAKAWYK
#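 Giardia FBPA (40 nM reagent) was preincubated 10 min at RT with compound (up to 57.5 uM final), then substrate plus GAPDH/TPI/NAD/arsenate coupling system with diaphorase/resazurin was added; resorufin fluorescence (525/598 nm) was read after 20 min.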
# Shiga inhibitor = A qHTS for Small Molecule Inhibitors of Shiga Toxin; Vero cells, Shiga toxin protein synthesis inhibition reporter; inhibition, % at 38.7 µM; hit rate 9.2% among 290,000; AID 2315, 2010; in the data active = inhibition mostly above about 28%, no sharp cut-off; inactive = mostly below about 43%; also: 0% is about no effect
# Tb PYK inh = qHTS of Trypanosoma Brucei Inhibitors | pyruvate kinase (Trypanosoma brucei), Q57TT1 | TbPYK enzyme, Kinase-Glo Plus ATP luminescence, 45 min | Potency, µM (doses to about 76.8 µM), inactives show at the highest dose activity, negative = inhibition, hits mostly inhibitors | hit rate 0.12% among 410,000; also: potency is read from the fitted curve at half-maximal effect; % is scaled to controls: 0 for no effect and ±100 for the full control effect; nearly all actives have a fitted effect of over 50% in size
#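 Activity of T. brucei pyruvate kinase was followed by Kinase-Glo Plus luminescence after the enzyme reacted 45 min at room temperature with 130 uM ADP (final) and substrate. Test compounds were added before ADP at multiple concentrations.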
# Active calls of the source: *; ? = inconclusive; . = not tested or not shown; + = active, no number; [ ] = dose if it differs, or a comment. Only a selection was taken, and hits are over-represented in it overall. Unless noted, calls follow the shape of the dose curve; as a rule, active = well fitted curve in the direction sought with a large enough effect; inconclusive = small, poorly fitted or top-dose-only effect, or another doubt; inactive = no such curve, though single readings can be large; an effect the other way counts as inactive or inconclusive.
SMILES,LmPK inhibitor,Sm TGR inh,Cycloheximide cs,Giardia FBPA inh,Shiga inhibitor,Tb PYK inh
CC(=O)Nc1cc2c(cc1NC(=O)Cn1nc(-c3ccccc3F)ccc1=O)OCCO2,2%,45µM*,-3,2%,16,7%
CC(=O)/C(C#N)=C1\NC(=O)C(Cc2ccc(C)c(Cl)c2)S1 (stereo not drawn),5%,-15%,16*,20%,25,3%
Cc1cc(/N=C/C=C2/N(C)c3ccccc3C2(C)C)n(CCC#N)n1,.,.,.,.,.,2%
C=CCSc1cc(C)nc2c(-c3ccccc3)c(C)nn12,-1%,-27%,25*,4%,13,-16%
Cc1oc2ncn(C)c(=O)c2c1C(=O)N1CCN(c2ccccc2)CC1,.,1%,.,.,.,-1%
Cc1ccc(C)c(S(=O)(=O)N2CCN(CC(=O)NC(C)c3ccccc3)CC2)c1 (stereo not drawn),.,1%,.,.,.,-3%
O=C(NCCc1ccc(C(F)(F)F)cc1)C1CCC(=O)N(CCc2cccc(F)c2)C1 (stereo not drawn),-13%,-12%,16*,.,11,5%
O=C(C1=C[C@@H](c2csc3ccccc23)C[C@@H](OCc2ccc(CO)cc2)O1)N1CCOCC1,6%,-29%,11*,-8%,-7,0%
COc1cccc(CNC(=O)Cc2ccc(NC(=O)N3CCCCc4ccccc43)cc2)c1OC,.,25%,.,.,.,-3%
O=C(C1=C[C@@H](c2csc3ccccc23)C[C@@H](OCCCCO)O1)N1CCN(Cc2ccc3c(c2)OCO3)CC1,6%,-10%,3,-1%,-7,-1%
COc1cccc(-c2nc(CCl)cs2)c1,-6%,-26%,37*,-7%,57*,-1%
C/C(CCc1ccc2c(c1)OCO2)=N\NC(=O)c1ccccc1Cl,-1%,2%,24*,-6%,13,2%
Cc1cc(-c2ccccc2)nc(N/N=C/c2ccccc2F)n1,0%,-3%,51*,?,52*,-1%
COc1ccc(NC(=O)CSc2nnc(C3CCCCC3)o2)c(OC)c1,-1%,0%,-3,-13%,20,1%
CCOC(=O)c1ccc(NC(=O)CSc2nc(-c3cccs3)cc(C(F)(F)F)c2C#N)cc1,.,-5%,0,.,-7,2%
O=C(O)C1CCC(c2ccc(-c3ccccc3)cc2)CC1 (stereo not drawn),1%,-19%,73*,6%,116*,2%
CN(C)S(=O)(=O)c1cccc(NC(=O)c2cnccn2)c1,-4%,.,1,-2%,9,.
COc1cc(C(=O)n2nc(-c3ccco3)nc2NCc2ccc(Cl)cc2)cc(OC)c1OC,.,-25%,.,.,.,-8%
COc1ccc(-c2cc(=O)c3cc(OCC(=O)OC(C)C)ccc3o2)cc1,.,3%,.,.,.,7%
Cc1ccc(OCC(=O)Nc2ccc3nc(SCC(=O)N4CCOCC4)sc3c2)cc1,.,5%,.,.,.,-3%
O=C(NCc1ccccc1)C1=C[C@H](c2csc3ccccc23)C[C@H](OCCCCO)O1,4%,?,8,-28%,14,4%
CCNc1nc(NCC)nc(N(C)/N=C/c2ccco2)n1,5%,35µM*,5,?,-6,10%
CCC1CCc2sc(C(=O)NCC3CCCO3)cc2C1 (stereo not drawn),.,-5%,.,.,.,0%
Cc1ccccc1CSCC(=O)NC(=O)NCc1ccco1,4%,?,16*,20%,12,-9%
O=C(Nc1cccc2ccccc12)c1ccc([N+](=O)[O-])cc1,-1%,6%,14*,-4%,21,1%
SMILES,LmPK inhibitor,Sm TGR inh,Cycloheximide cs,Giardia FBPA inh,Shiga inhibitor,Tb PYK inh
Brc1ccc2[nH]c3c(N4CCc5ccccc5C4)ncnc3c2c1,1%,-4%,49*,-25%,72*,-9%
COc1cccc(CSc2nc(N)cc(N)n2)c1,1%,-31%,14,3%,4,-23%
CCN(CC)S(=O)(=O)c1ccc(NC2c3ccccc3C(=O)N2Cc2ccc3c(c2)OCO3)cc1 (stereo not drawn),-8%,0%,-5,1%,-5,5%
CC(C)[C@@H](CC(=O)N[C@@H]1CCCC[C@H]1C(=O)N[C@H](CC(=O)N[C@@H](CCC(=O)O)CC(=O)O)Cc1c[nH]c2ccccc12)NC(=O)C[C@H](CO)NC(=O)[C@@H]1CCCC[C@H]1N,.,.,.,-20%,.,.
CCOc1ccc(-c2nc3c(c(SCC(=O)N4CCCCC4)n2)Cc2cccc(OC)c2O3)cc1,.,-1%,.,.,.,-5%
CCCOc1cccc(-c2cc(C(=O)N/N=C/c3ccccn3)c3ccccc3n2)c1,-10%,5%,21*,.,42*,1%
CC(=O)Nc1ccc(Nc2cc(C)nc3c(-c4ccc(Cl)cc4)cnn23)cc1,3%,-3%,52*,8%,36*,-6%
C=CCn1c(SCC(=O)NCc2ccco2)nnc1C1CCCCC1,.,-21%,.,.,.,0%
CCOC(=O)CNC(=O)/C=C/c1ccc2c(c1)OCO2,-1%,8%,18*,7%,29,5%
COCCCN1C(=O)C(CC(=O)NCCc2ccccn2)CC(C(=O)N2CCCCCC2)=C1C (stereo not drawn),.,.,.,.,.,-12%
COc1ccc([C@H]2CC(=O)c3c(O)cc(O)cc3O2)cc1O,3%,10%,23*,10%,57,-9%
COc1ccc(-c2nc(N3CCN(S(=O)(=O)c4ccc(C)cc4)CC3)c3ccccc3n2)cc1,.,.,27*,.,73,.
CCCOC(=O)c1ccccc1,.,.,-4,2%,-2,2%
O=C(N/N=C/c1ccc(-c2ccccc2[N+](=O)[O-])o1)[C@H]1C[C@@H]1c1ccccc1,-2%,-24%,31*,?,+,-13%
Cc1ccc(/C=C/C(=O)Nc2cccnc2)o1,-15%,8.9µM*,10,?,13,28µM*
CN(Cc1ccccc1)Cc1c(O)ccc2c(=O)c(-c3ccccc3)c(C(F)(F)F)oc12,.,-5%,.,.,.,4%
COc1cc(C(=O)n2nc(C)c(Sc3ccc(Cl)cc3)c2C)cc(OC)c1OC,.,-1%,.,.,.,-12%
CC(C1OC(C)(C)C(O)C1O)C1CC[C@@]2(C)C3=CCC4C(C)(C)C(=O)CC[C@]4(C)C3CC[C@@]12C (stereo partly drawn),.,.,.,-1%,.,.
COC(=O)c1c(C)oc(C)c1S(=O)(=O)N1CCCCC1,4%,40µM*,7,4%,-12,-4%
Cc1ccc(C(=O)O)cc1NC(=O)Nc1ccc2c(c1)OCO2,-5%,6%,20*,0%,73*,-8%
CCN(CC)c1ccc(/C=N/NC(=S)NC)c(O)c1,5%,-9%,30*,-25%,77*,-7%
COc1ccc(S(=O)(=O)c2cnc3ccccc3n2)cc1,-2%,?,2,14%,16,-2%
CCOc1ccc(CNC(=O)C2CCCN(S(=O)(=O)c3ccc4c(ccn4C)c3)C2)cc1 (stereo not drawn),.,1%,.,.,.,-3%
